Several values for one entry are separate records, joined by “and”; a condition that tells them apart may be missing. Equal entries are not always repeated. The panel holds about 79,000 compounds, 15% with a hit somewhere; the sample as a whole holds those more often. Rule as the data show it: active = growth inhibition above about 70%; inactive = the rest.
Columns and labels:
[1] = NCI Yeast Anticancer Drug Screen. Data for the rad50 strain (AID 155);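 also: 0% = growth of vehicle-only cultures of the same strain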; conditions: S. cerevisiae rad50 strain growth inhibition, hits give high values; at 50.0 µM unless noted
How it was run: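 Relative growth inhibition (compound vs vehicle) was measured in yeast with a defined repair-gene alteration.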

[2] = NCI Yeast Anticancer Drug Screen. Data for the mec2-1 strain (AID 157); conditions: S. cerevisiae mec2-1 strain, hits give high values; at 50.0 µM unless noted
How it was run: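 Each compound was tested on mec2-1 yeast, a strain altered in DNA damage repair or cell cycle control. Growth inhibition is reported relative to vehicle.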

[3] = NCI Yeast Anticancer Drug Screen. Data for the sgs1 mgt1 strain (AID 161);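 also: 0% = growth of cultures given vehicle only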; conditions: S. cerevisiae sgs1 mgt1 strain, hits give high values; at 50.0 µM unless noted
How it was run: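 Read-out: growth inhibition vs vehicle controls. Cells: mutant yeast strain deficient in DNA damage repair.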

[4] = NCI Yeast Anticancer Drug Screen. Data for the cln2 rad14 strain (AID 165);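 also: 0% = growth equal to vehicle treated cultures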; conditions: S. cerevisiae cln2 rad14 strain, hits give high values; at 50.0 µM unless noted
How it was run: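 Test compounds were added to cln2 rad14 yeast cultures; inhibition of growth was then determined by comparison with vehicle treatment.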

[5] = NCI Yeast Anticancer Drug Screen. Data for the bub3 strain (AID 167); conditions: S. cerevisiae bub3 mutant strain, hits give high values; at 50.0 µM unless noted
How it was run: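 Screening used yeast with an engineered genetic alteration affecting cell cycle control. Compound-exposed cultures were compared with vehicle cultures, and reduced growth was taken as inhibition.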

[6] = NCI Yeast Anticancer Drug Screen. Data for the mlh1 rad18 strain (AID 175); conditions: S. cerevisiae mlh1 rad18 strain growth inhibition, hits give high values; at 50.0 µM unless noted
How it was run: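 Inhibition values reflect reduced growth of mutant yeast versus vehicle-treated controls following compound exposure; the mutations affect DNA damage repair.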

Measured: growth inhibition

COc1ccc(C)cc1NC(=O)Nc1ccccc1F
inactive: [1] 6.9% | [2] 15.2% | [3] 6.15% | [4] 3.3% | [5] -0.4% | [6] 5.15%

O=C(CSc1nnc(-c2ccc(N=Cc3ccc(Cl)cc3)cc2)o1)Nc1cccc([N+](=O)[O-])c1
inactive: [1] -1.95% | [2] -11.1% | [3] 3.85% | [4] 18.1% | [5] -40% | [6] 2.45%

COc1ccc2c3c(ccc2c1)[C@@H]1C/C(=C(\OC(C)=O)C(F)(F)F)C(=O)[C@@]1(C)CC3
inactive: [1] -0.85% | [2] -4.85% | [3] 0.4% | [4] 20.8% | [5] -11.2% | [6] 20.3%

Cc1ccc([N+](=O)[O-])cc1NC(=O)/C(=N/NC(=S)NN)C1SC(=S)NC1=O (configuration not stated)
inactive: [1] 19.4% | [2] -12.1% | [3] 12.2% | [4] 20.9% | [5] -19.6% | [6] -8.75%

NC(=O)C(=CN1C(=O)CC(=O)NC1=S)C(N)=O
inactive: [1] -29.8% | [2] -34% | [3] -11.6% | [4] -13.8% | [5] -26.6% | [6] 13.5%

CC1NC(=O)OC12CCCCC2 (configuration not stated)
inactive: [1] 16.4% | [2] -3.55% | [3] -2.95% | [4] -27.6% | [5] -7.5% | [6] -30.4%

COc1ccc(OC2OC(CO)C(O)C(O)C2O)cc1 (configuration not stated)
inactive: [1] 8.9% | [2] -0.1% | [3] -4.3% | [4] 18.1% | [5] 6.5% | [6] -50.6%

CC1=CCC(C(C)C)C2CC(C)(O)CCC12 (configuration not stated)
inactive: [1] -3.1% | [2] -1.8% | [3] 7.15% | [4] -24.9% | [5] -4.35% | [6] 0.95%

CC1=NC(C)(C)N(O)C1(C)C
inactive: [1] -21.9% | [2] -4.3% | [3] -3.05% | [4] -0.8% | [5] -9% | [6] -53.5%

CCN(CC)CCNC(=O)c1ccc(I)cc1
inactive: [1] -43.4% | [2] -14.8% | [3] -0.9% | [4] -25.6% | [5] -4.35% | [6] -30.9%

CCCCCCCOC(=O)C1(O)CCCCC1
inactive: [1] 6.1% | [2] 1.25% | [3] 6.65% | [4] 32.5% | [5] 16.8% | [6] -16.6%

CCNC(=O)CCCC(=O)OC
inactive: [1] 9.75% | [2] 4.55% | [3] 18.9% | [4] 14.6% | [5] 7.35% | [6] 2.2%

COC(=O)c1cc(-c2ccc(N)cc2)n2c(N)nnc2n1
inactive: [1] 15% | [2] 23.4% | [3] 25.8% | [4] -1.55% | [5] 2.45% | [6] 18.6%

CC(C)CCCC(C)C1CCC2C3CC=C4CC(OC(=O)Nc5ccc(S(=O)(=O)NC6CCCCC6)cc5)CCC4(C)C3CCC12C (configuration not stated)
inactive: [1] -1.85% | [2] -4.35% | [3] 12.7% | [4] -38.1% | [5] -12.4% | [6] 8.25%

CC(C)CC(Br)C(=O)NCC(=O)O (configuration not stated)
inactive: [1] -25.1% and 5.2% | [2] -55.1% and -6.55% | [3] -27.9% | [4] 8.5% | [5] -24.1% | [6] -11% and -4.8%

COc1ccc(C(=O)N2N=C(C)C(C)(C)C2(C)O)cc1 (configuration not stated)
inactive: [1] -7.05% | [2] -23.1% | [3] -23.6% | [4] 2.5% | [5] -29.8% | [6] -1.95%

CC#CC#C/C(=C/C=CC(=O)OC)SC
inactive: [1] 1.95% | [2] -18.9% | [3] 13.7% | [4] 12.3% | [5] 6.6% | [6] -38.2%

CCOCCOC(=O)COc1ccccc1
inactive: [1] 12.8% | [2] 16.4% | [3] 17.6% | [4] 7% | [5] -7.85% | [6] 3.65%

CCOC(=O)c1c(C)[nH]c(C=O)c1C
inactive: [1] 5.65% | [2] 9.3% | [3] 0.25% | [4] 16.7% | [5] -0.25% | [6] 4.4%

NC(=O)C(=Cn1c(=S)[nH]c2ccc([N+](=O)[O-])cc21)C(N)=O
inactive: [1] -10% | [2] -40.9% | [3] -9.9% | [4] 11.7% | [5] -22.6% | [6] 31.9%

COc1ccccc1NC(=O)c1ccccc1
inactive: [1] 23.2% | [2] 11.3% | [3] 4.95% | [4] -9.25% | [5] 2.75% | [6] 16.1%

O=C(O)/C=C/c1ccc(OS(=O)(=O)O)cc1
inactive: [1] -12.6% | [2] -31.4% | [3] -14.9% | [4] 7.8% | [5] -9.8% | [6] -7.4%

CN(N)c1nc(N)c(C#N)c(C#N)c1C#N
inactive: [1] -16.8% | [2] -22.5% | [3] -4.9% | [4] 11.7% | [5] -2.65% | [6] 3.9%

O=NN1C(c2ccccc2)CNC(=O)CC1c1ccccc1 (configuration not stated)
inactive: [1] -27% | [2] -1.4% | [3] -1.65% | [4] -8% | [5] 20.6% | [6] -18.2%

COC(=O)c1cc2c(cc1/C=C/C=O)OCO2
inactive: [1] -20% | [2] -15.8% | [3] -19.4% | [4] -27.9% | [5] -11% | [6] 13.8%

BrCC(Br)C1OCCCO1 (configuration not stated)
inactive: [1] 18.4% | [2] 18.1% | [3] 38.4% | [4] 22.4% | [5] 5.25% | [6] 34.6%

Nc1nc(-c2ccco2)cc(-c2ccco2)n1
inactive: [1] -23.4% | [2] -23.2% | [3] -18.8% | [4] 12.8% | [5] -20.1% | [6] -31.1%

CC(C)[Si]1(C(C)C)OCC2OC(n3ccc(=O)[nH]c3=O)C([Se]c3ccccc3)C2O[Si](C(C)C)(C(C)C)O1 (configuration not stated)
inactive: [1] 0% | [2] -22.1% | [3] -25.5% | [4] -17.2% | [5] -49.9% | [6] -61.9%

Cc1c(CCN2CCOCC2)c(N2CCOCC2)n2c(nc3ccccc32)c1C#N
inactive: [1] -14.7% | [2] -11.9% | [3] -9.2% | [4] 1% | [5] -16.3% | [6] -15%

C[n+]1c(/C=C\C=C\c2ccccc2)sc2ccccc21
inactive: [1] 16.6% | [2] 2.05% | [3] 16.1% | [4] 18.1% | [5] 3% | [6] 11.2%

CN1C(=O)N(C)C2(O)c3ccccc3C(=O)C12O (configuration not stated)
inactive: [1] 14.6% | [2] 2.9% | [3] 18.9% | [4] 15% | [5] 19.8% | [6] 38.9%

O=C1CN(C2OC(CO)C(O)C2O)C(=O)NC1=O (configuration not stated)
inactive: [1] 41.8% | [2] 14.2% | [3] 55.2% | [4] -11.2% | [5] 9.15% | [6] 24.4%

Cc1c(C)c(C)c(CCc2c(C)c(C)c(C)c(C)c2C)c(C)c1C
inactive: [1] -16.8% | [2] -1.25% | [3] -0.9% | [4] -16.5% | [5] -4.15% | [6] -12.3%

O=C1CN(Cc2cccc(Cl)c2)CC(=O)N2Cc3ccccc3CN12
inactive: [1] 34.4% | [2] -1% | [3] 14.2% | [4] -10.8% | [5] 8.9% | [6] -11.5%

O=c1n(-c2ccccc2)c(=O)n(-c2ccccc2)c(=O)n1-c1ccccc1
inactive: [1] -2.2% | [2] -13.2% | [3] -17.1% | [4] 5% | [5] 7.45% | [6] -14.7%

COC1(OC)C(C#N)=C(c2ccccc2)C1(OC)OC
inactive: [1] -8% | [2] -6.25% | [3] -6.5% | [4] -19.9% | [5] -14% | [6] -6.8%

O=C(CSC(=S)N1CCOCC1)Nc1nc2c(s1)CCCC2
inactive: [1] -15.1% | [2] -32% | [3] -28.2% | [4] 2.6% | [5] -1.65% | [6] -16.3%

Reference: PubChem BioAssay (NCI)
